# Experimental data taken from PubChem BioAssay (EPA / NIEHS).
# Activity calls are given as the source filed them. The calls were made as follows: active = hit-call score of the fitted dose curve at least 0.9, where 1 is the maximum; inactive = score below 0.9.
# Experiment: ATG_PBREM_CIS: Attagene CIS-FACTORIAL HepG2 Assay for human Phenobarbital-responsive Enhancer Module (PBREM) (AID 2282955)
# Details: HepG2 PBREM cis-reporter, Attagene multiplexed transcription; actives raise or lower the signal
# Method: ATG_CIS is a cell-based, multiplexed-readout assay that uses HepG2, a human liver cell line, with measurements taken at 24 hours after chemical dosing in a 24-well plate.ATG_PBREM_CIS is one of 52 assay component(s) measured or calculated from the ATG_CIS assay. It is designed to make measurements of mRNA induction, a form of inducible reporter, as detected with fluorescence intensity signals by Reverse transcription polymerase chain reaction (RT-PCR) and Capillary electrophoresis technology.Data from the assay component ATG_PBREM_CIS was analyzed into 1 assay endpoint. This assay endpoint, ATG_PBREM_CIS, was analyzed with bidirectional fitting relative to DMSO as the negative control and baseline of activity. Using a type of inducible reporter, measures of mRNA for gain or loss-of-signal activity can be used to understand the reporter gene at the transcription factor-level as they relate to the gene NR1I3. Furthermore, this assay endpoint can be referred to as a primary readout, because this assay has produced multiple assay endpoints where this one serves a reporter gene function. To generalize the intended target to other relatable targets, this assay endpoint is annotated to the nuclear receptor intended target family, where the subfamily is non-steroidal.
# Human liver HepG2 cells are transiently transfected with multiple reporter transcription units (MRTUs) in 6-well plates using FuGene 6 reagent (Roche; 3 ml FuGene/1 mg DNA). The MRTU constructs are regulated by a cis-regulating element (promoter). […] A major difference between the CIS and TRANS system is that in CIS activities of endogenous TFs are measured, whereas the TRANS assay evaluates changes in activities of exogenous, chimeric NR-Gal4 proteins. […] At the end of 24 hour incubation, total RNA was isolated using TriZol reagent (Invitrogen). The isolated RNA is then reverse-transcribed using oligo(dT) primer and Mo-MLV reverse transcriptase (Invitrogen) with DNAse I (Ambion) treatment for 30 min. The one-tenth of the produced cDNA was amplified by PCR using Taq DNA polymerase (Invitrogen) and two reporter sequence-specific primers. The PCR products were fluorescently labeled by primer extension with 6-arboxyfluorescein (6-FAM) 5'-labeled reporter sequence-specific primer (2 min at 95 C, 20 s at 68 C and 10 min at 72 C) and these products were digested with 5U of HpaI (New England Biolabs) for 2h at 37 C. The fragments were purified using Qiaquick PCR columns (Qiagen), analyzed on an ABI 3130xL genetic analyzer (Applied Biosystems) with peak positions identified by using a set of X-rhodamine (ROX)-labeled MapMarker1000 molecular weight standards (BioVentures). The raw capillary electrophoresis data was processed using Attagraph software (Attagene).
SMILES,outcome,AC50
CCCCN(CCCC)SN(C)C(=O)Oc1cccc2c1OC(C)(C)C2,inactive,–
O=NN1CCCC1,inactive,–
C=C(C)C(=O)OCC1CO1 (stereo not given),inactive,–
CC(C)Nc1ccc(Nc2ccccc2)cc1,inactive,–
Cc1ccc(C(=O)Cl)cc1,inactive,–
CCOP(=S)(NC(C)C)Oc1ccccc1C(=O)OC(C)C (stereo not given),inactive,–
CCOS(=O)(=O)OCC,inactive,–
Cc1ccc(O)cc1C,inactive,–
CCCCC(CC)COC(=O)c1c(Br)c(Br)c(Br)c(Br)c1C(=O)OCC(CC)CCCC (stereo not given),inactive,–
NNC(N)=S,inactive,–
C=CC(=O)OCC(CC)(COC(=O)C=C)COC(=O)C=C,inactive,–
CCCCOCC1CO1 (stereo not given),inactive,–
Clc1ccc(Oc2ccccc2)cc1,inactive,–
CCC1(c2ccccc2)C(=O)N=C(O)NC1=O (stereo not given),inactive,–
O=P(OCC(Br)CBr)(OCC(Br)CBr)OCC(Br)CBr (stereo not given),inactive,–
COP(=O)(CCC(=O)NCO)OC,inactive,–
N#Cc1cc([N+](=O)[O-])ccc1N,inactive,–
c1nc[nH]n1,inactive,–
CCCCc1ccc(O)cc1,inactive,–
O=S(=O)(F)C(F)(F)C(F)(F)C(F)(F)C(F)(F)C(F)(F)C(F)(F)C(F)(F)C(F)(F)F,inactive,–

SMILES,outcome,AC50
O=C(O)C(F)(F)OC(F)(F)C(F)(F)OC(F)(F)F,inactive,–
O=[N+]([O-])c1ccc(Cl)c(Cl)c1,inactive,–
FC(F)(F)c1ccc(Cl)cc1,inactive,–
CO/N=C(/C(=O)OC)c1ccccc1COc1ccccc1C,inactive,–
CC(C)(C)OOC(C)(C)C,inactive,–
CC(=O)c1ccc(-c2ccccc2)cc1,inactive,–
FC(F)(F)C(F)(C(F)(F)F)C(F)(F)C(F)(F)CC1CO1 (stereo not given),inactive,–
CCNc1nc(Cl)nc(NC(C)(C)C)n1,inactive,–
c1ccc2c(c1)sc1ccccc12,inactive,–
ClC(Cl)c1ccccc1,inactive,–
COP(=O)(O)OC,inactive,–
CCCCOCCOP(=O)(OCCOCCCC)OCCOCCCC,inactive,–
OCC(F)(F)OC(F)(F)C(F)(F)OC(F)(F)C(F)(F)OC(F)(F)CO,inactive,–
Oc1ccccc1Br,inactive,–
ClC(Cl)(Cl)c1ccccc1,inactive,–
O=C(O)C(F)(F)OC(F)(F)C(F)(F)OC(F)(F)C(=O)O,inactive,–
CCOP(=S)(OCC)SCn1nnc2ccccc2c1=O,–,1.32 µM (active)
CN(C)C(=O)Cl,inactive,–
CCCCc1ccccc1,inactive,–
Nc1ccc2ccccc2c1,inactive,–
